From PubChem BioAssay
Calls of active or inactive are those of the source. Unless noted, no rule for the calls is given here.

What was measured:
[1] = tested on: XIP peptide (Xip251-270) binding; experiment: small-molecule binders of XIP peptide, primary screen, biochemical, small-molecule microarray, fluorescence 635/667 nm, 0.1 µg/mL protein (AID 1182); conditions: fluorescent protein binding, 635 nm, higher = more signal, called active from +8 up or from −8 down
XIP peptide (Xip251-270) = experiment: small-molecule binders of XIP peptide, primary screen, biochemical, small-molecule microarray, fluorescence 635/667 nm, 0.5 µg/mL protein (AID 1183); conditions: small-molecule microarray binding, fluorescence 635 nm; higher = more signal
[2] = Plasmodium falciparum growth inhibition, primary screen, strain 3D7, DAPI fluorescence, 100 nL (AID 1184);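 also: parasites grown inside human red blood cells in medium with human serum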; conditions: P. falciparum 3D7 growth, 3 d, higher = more signal
[3] = target: Homeobox protein Hox-A13 (Mus musculus) (UniProt Q62424); experiment: inhibitors of HoxA13-DNA binding, primary screen, biochemical, fluorescence polarization, labeled oligonucleotide (AID 1185); conditions: 15 min, higher = more signal, called active from +8 up or from −8 down
Chain of Homeobox protein Hox-A13 (Mus musculus) (Q62424 whole entry, looked up): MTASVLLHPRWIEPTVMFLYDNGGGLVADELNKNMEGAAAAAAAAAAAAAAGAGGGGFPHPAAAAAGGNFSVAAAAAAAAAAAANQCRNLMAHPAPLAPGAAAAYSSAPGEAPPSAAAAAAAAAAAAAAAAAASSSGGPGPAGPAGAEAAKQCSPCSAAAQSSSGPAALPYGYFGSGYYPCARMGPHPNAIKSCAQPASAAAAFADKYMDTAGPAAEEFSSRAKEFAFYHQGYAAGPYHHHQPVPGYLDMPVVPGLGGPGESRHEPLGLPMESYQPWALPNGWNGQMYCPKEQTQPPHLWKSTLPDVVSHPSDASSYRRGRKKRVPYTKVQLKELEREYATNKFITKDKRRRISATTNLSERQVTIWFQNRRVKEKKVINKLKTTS

[4] = inhibitors of hydroxyurea-induced Chk1 phosphorylation, primary screen, imaging, HeLa, phospho-Chk1 antibody, percent positive cells (AID 1186); conditions: hydroxyurea-induced phospho-Chk1 immunofluorescence imaging, higher = more signal
[5] = inhibitors of hydroxyurea-induced Chk1 phosphorylation, primary screen, imaging, HeLa, phospho-Chk1 nuclear intensity (AID 1187); conditions: hydroxyurea-induced phospho-Chk1 immunofluorescence imaging, higher = more signal

| SMILES | composite z-score [1] | composite z-score (XIP peptide (Xip251-270)) | z-score [2] | z-score [3] | z-score [4] | z-score [5] |
| --- | --- | --- | --- | --- | --- | --- |
| C[N+](C)(C)CCCC[C@@H]1NC(=O)[C@H]2C[C@@H](C(=O)O)[C@@H](c3ccc(O)cc3)N2C1=O | 0.154 (inactive) | 0.274 | 0.115 | -1.42 (inactive) | -0.349 (inactive) | -0.313 (inactive) |
| COc1ccc(NN2C(C(O)c3ccccc3)C=CC3C(=O)N(C4CCCCC4)C(=O)C32)cc1 (stereo unspecified) | 0.387 (inactive) | 0.745 | -1.08 | -4.8 (inactive) | 0.329 (inactive) | 0.711 (inactive) |
| C=CCC(OC(C)=O)[C@@H]1[C@@H](N(Cc2ccc(-c3ccccc3)cc2)C(=O)Cc2ccc(OC)cc2)c2cc(OCCCO)ccc2N1C(=O)Cc1ccc(OC)cc1 (stereo partly specified) | 0.497 (inactive) | -0.243 | -1.97 | -2.75 (inactive) | 0.684 (inactive) | 0.763 (inactive) |
| CC(C)C[C@@H]1NC(=O)[C@@H]2C[C@H](C(=O)NCCCCCNC(=O)CS)[C@H](c3ccc(O)cc3)N2C1=O | 0.741 (inactive) | 0.56 | -1.13 | -0.472 (inactive) | 0.581 (inactive) | 0.313 (inactive) |
| COCCOC(=O)N1C(=O)[C@@]2(c3cc(C#CCC(C(=O)OC)C(=O)OC)ccc31)[C@H](C(=O)N1CCc3cc(OC)c(OC)cc3C1)[C@H]1C(=O)O[C@H](c3ccccc3)[C@H](c3ccccc3)N1[C@@H]2c1ccccc1OCCO | 0.629 (inactive) | 0.733 | -2.12 | 0.96 (inactive) | -0.182 (inactive) | -0.252 (inactive) |
| O=C1OCC=C[C@H]2OC34C=CCN(Cn5nnc6ccccc65)C(=O)[C@H]3N(CCO)C(=O)[C@@H]4[C@@H]12 (stereo partly specified) | -0.149 (inactive) | -0.884 | 1.12 | -4.12 (inactive) | -0.743 (inactive) | -0.287 (inactive) |
| C=CC[C@]1(C(=O)NCC(O)CO)N=C(c2ccc(OCCCO)cc2)O[C@H]1c1ccccc1CN=[N+]=[N-] (stereo partly specified) | 0.513 (inactive) | -0.201 | -2.5 | -3.62 (inactive) | -0.116 (inactive) | -0.482 (inactive) |
| CCOC(=O)C[C@H]1[C@H](OC(=O)c2ccccc2-c2ccccc2)[C@@H](NC(=O)CC(C)C)c2cc(OCCCO)ccc2N1C(=O)c1ccccc1 | 0.539 (inactive) | 0.649 | -0.966 | -4.48 (inactive) | -0.439 (inactive) | -0.151 (inactive) |
| C=C(CCCC)/C(=C/C[C@@H](OC(C)=O)c1cccc(OCCO)c1)c1cc(C(=O)OC)ccc1OC | -0.234 (inactive) | 0.826 | -3.06 | -5.01 (inactive) | 0.496 (inactive) | 0.331 (inactive) |
| CC(C)(C)OC(=O)CC[C@]1(C(=O)N2CCOCC2)COC(c2ccc(OCCCO)cc2)=N1 | -0.199 (inactive) | 0.0906 | 0.33 | -3.78 (inactive) | -0.16 (inactive) | -0.0926 (inactive) |
| O=C(CS)NCCCCCCNC(=O)[C@H]1C[C@H]2C(=O)NCC(=O)N2[C@H]1c1cccc(OCCO)c1 | 0.419 (inactive) | 0.702 | -1.34 | -2.25 (inactive) | -0.321 (inactive) | -0.529 (inactive) |
| CN1C(=O)C2CC=C(C3=CCO[C@@H]3[C@H]3CCCN3S(=O)(=O)c3ccccc3[N+](=O)[O-])CC2C1=O (stereo partly specified) | 0.162 (inactive) | 0.728 | 0.561 | -6.57 (inactive) | -0.0719 (inactive) | 0.234 (inactive) |
| C=C(CC1([C@@H](NP(=O)(c2ccccc2)c2ccccc2)[C@H]2C[C@@H]2CCCC)CC1)c1cccc(OC)c1 | -0.68 (inactive) | -0.207 | -0.0814 | -1.55 (inactive) | 0.731 (inactive) | 0.788 (inactive) |
| C=C(/C=C\CNS(=O)(=O)c1ccc(C)cc1)[C@H](O)[C@H]1CCCN1S(=O)(=O)c1ccccc1[N+](=O)[O-] | -0.167 (inactive) | -0.167 | -1.8 | -5.5 (inactive) | -0.225 (inactive) | 0.161 (inactive) |
| COC(=O)[C@@]1(Cc2ccccc2)[C@H]2c3cc(C(=O)N(C)C)n(CCF)c3C[C@H]2CN1C(=O)c1ccccc1 | 1.3 (inactive) | -0.504 | -0.684 | -4.95 (inactive) | -0.441 (inactive) | -0.748 (inactive) |
| C=CCNC(=O)[C@@H]1[C@H]2C(=O)O[C@H](c3ccccc3)[C@H](c3ccccc3)N2[C@H](c2ccc(O)cc2)[C@@]12C(=O)N(C(=O)OCCOC)c1ccc(C#CCC(C(=O)OC)C(=O)OC)cc12 | 0.891 (inactive) | 0.756 | -1.7 | -1.28 (inactive) | -0.0611 (inactive) | -0.187 (inactive) |
| COc1ccc([Si](C)(C)[C@@H]2[C@@H](CC(=O)N3CCC[C@H]3CO)O[C@]3(C(=O)N(Cc4cccc(N5C(=O)c6cccc7cccc5c67)c4)c4ccccc43)[C@H]2C)cc1 | 3.7 (inactive) | 0.703 | -2.1 | -2.34 (inactive) | -0.798 (inactive) | -0.489 (inactive) |
| C=C(C(=O)CC[C@@H](OC(=O)c1ccccc1-c1ccccc1C(=O)O)c1cccc(OCCO)c1)C(C)C | 0.0145 (inactive) | 0.25 | -2.01 | -4.86 (inactive) | -0.0826 (inactive) | -0.0465 (inactive) |
| CC1CC/C=C\[C@H]2OC34C=CCN(CCN5CCOCC5)C(=O)[C@H]3N(C(CO)C(C)C)C(=O)[C@@H]4C2C(=O)O1 (stereo partly specified) | 0.287 (inactive) | 0.054 | -0.0648 | -7 (inactive) | 0.607 (inactive) | 0.284 (inactive) |
| COc1cc(Cc2cc3c(c(CCc4ccccc4)n2)[Si](C(C)C)(C(C)C)O[C@H]3c2ccccc2)cc(OC)c1OC | 0.41 (inactive) | 0.202 | 0.578 | -5.59 (inactive) | -0.167 (inactive) | -0.286 (inactive) |
| CCCCCCc1nc(Cc2cc(OC)c(OC)c(OC)c2)c(C)c2c1[Si](C(C)C)(C(C)C)OC2 | -0.814 (inactive) | 0.0092 | -2.76 | -1.45 (inactive) | -0.817 (inactive) | -0.386 (inactive) |
| O=C1OC[C@@H](c2ccccc2)n2cc(/C=C/c3ccccc3)cc21 | 0.623 (inactive) | 0.505 | -0.0812 | 0.816 (inactive) | -0.481 (inactive) | -0.268 (inactive) |
| COCCCNC(=O)[C@]1(Cc2ccccc2N=[N+]=[N-])N=C(c2ccc(OCCCO)cc2)O[C@@H]1c1ccccc1 | 1.22 (inactive) | 0.77 | -2.17 | -2.62 (inactive) | -0.129 (inactive) | 0.0037 (inactive) |
| COc1ccc(C(=O)Nc2cccc(CN3C(=O)[C@]4(O[C@H](CC(=O)N(CCO)Cc5ccccc5)[C@@H]([Si](C)(C)c5ccc(OC)cc5)[C@@H]4C)c4ccccc43)c2)cc1 | 0.256 (inactive) | 0.572 | -2.49 | -0.179 (inactive) | -0.571 (inactive) | 0.0153 (inactive) |
| CC1(C)OB(/C=C\CC(OC(=O)c2ccncc2)c2ccccc2)OC1(C)C (stereo unspecified) | 0.258 (inactive) | 0.478 | 0.78 | -3.16 (inactive) | 0.301 (inactive) | 0.415 (inactive) |
| COC(=O)C1=CC(c2ccc(CO)cc2)=CC(C2CC2)N(Cc2cc3c(cc2Br)OCO3)C=C1C(=O)OC (stereo unspecified) | 1.59 (inactive) | 0.859 | -2.29 | -5.19 (inactive) | 0.0404 (inactive) | -0.0211 (inactive) |
